# Assay results as given in article PMC7862700, “An all-to-all approach to the identification of sequence-specific readers for epigenetic DNA modifications on cytosine”.
# Columns and labels:
# Test in all cases: DAPPL (digital affinity profiling via proximity ligation, sequencing); 10 mM Tris-HCl pH 7.5, 50 mM NaCl, 1 mM DTT, 4% glycerol, room temperature, 30 min; GST-TFs on glutathione beads, 16-mer random dsDNA library, 0.1% formaldehyde crosslink after washing; high values mean tight binding
# Conditions in all cases: protein: recombinant; tags: N-terminal GST; dsDNA, one strand shown
# ELK4 = target: T1, ELK4 (Homo sapiens, UniProt P28324-2 1-405)
# T1 sequence: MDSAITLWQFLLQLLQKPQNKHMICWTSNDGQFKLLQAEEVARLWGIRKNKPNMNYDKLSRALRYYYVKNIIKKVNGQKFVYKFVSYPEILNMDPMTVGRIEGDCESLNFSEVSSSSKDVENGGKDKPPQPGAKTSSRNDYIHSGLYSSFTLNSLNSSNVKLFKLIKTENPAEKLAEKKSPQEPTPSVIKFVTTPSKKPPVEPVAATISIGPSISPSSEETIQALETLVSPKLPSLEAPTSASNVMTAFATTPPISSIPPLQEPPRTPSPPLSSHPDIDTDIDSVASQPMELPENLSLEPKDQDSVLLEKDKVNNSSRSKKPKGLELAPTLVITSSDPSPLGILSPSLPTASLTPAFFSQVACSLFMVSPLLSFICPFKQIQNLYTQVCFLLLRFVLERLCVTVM
# In short: (§1)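 GST fusions of human transcription factors were expressed in yeast and captured with glutathione beads. Once given DNA barcodes and pooled alongside a tag-only sample, they were incubated for 30 min at room temperature with 200 nmole of a random double-stranded 16-mer DNA library in Tris/NaCl/DTT/glycerol buffer, then washed, crosslinked (0.1% formaldehyde), proximity-ligated, PCR-amplified and sequenced on an Illumina NextSeq500. The binding signal of each hexamer is its read frequency for a factor divided by its frequency for the tag-only sample.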
# ELF3 = target: T2, ELF3 (Homo sapiens, UniProt P78545 1-371)
# T2 sequence: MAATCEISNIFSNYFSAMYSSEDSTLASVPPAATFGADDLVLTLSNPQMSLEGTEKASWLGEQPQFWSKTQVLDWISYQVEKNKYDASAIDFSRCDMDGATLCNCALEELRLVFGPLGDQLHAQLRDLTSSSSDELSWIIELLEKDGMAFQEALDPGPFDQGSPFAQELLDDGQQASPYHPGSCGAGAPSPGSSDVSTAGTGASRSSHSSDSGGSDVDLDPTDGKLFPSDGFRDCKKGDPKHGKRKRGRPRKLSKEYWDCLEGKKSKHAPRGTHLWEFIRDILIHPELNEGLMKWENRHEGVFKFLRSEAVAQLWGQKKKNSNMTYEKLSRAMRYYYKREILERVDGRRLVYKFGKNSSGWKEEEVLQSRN
# In short: as §1
# ERF = target: T3, ERF (Homo sapiens, UniProt P50548 1-548)
# T3 sequence: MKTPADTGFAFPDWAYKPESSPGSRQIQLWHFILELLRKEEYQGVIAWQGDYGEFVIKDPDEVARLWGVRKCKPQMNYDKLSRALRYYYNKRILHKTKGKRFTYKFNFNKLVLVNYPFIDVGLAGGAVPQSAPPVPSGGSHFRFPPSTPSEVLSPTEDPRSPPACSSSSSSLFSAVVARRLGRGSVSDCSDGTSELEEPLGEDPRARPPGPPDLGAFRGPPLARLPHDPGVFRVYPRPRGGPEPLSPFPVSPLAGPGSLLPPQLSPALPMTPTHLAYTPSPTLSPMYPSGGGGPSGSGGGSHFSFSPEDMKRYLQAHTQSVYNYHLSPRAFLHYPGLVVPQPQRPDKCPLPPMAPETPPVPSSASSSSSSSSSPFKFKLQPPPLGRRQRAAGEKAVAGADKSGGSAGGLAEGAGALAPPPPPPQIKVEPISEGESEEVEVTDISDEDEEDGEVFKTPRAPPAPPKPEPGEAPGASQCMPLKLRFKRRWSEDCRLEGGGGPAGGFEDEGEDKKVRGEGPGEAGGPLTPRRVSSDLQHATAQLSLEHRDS
# In short: as §1
# ETV3L = target: T4, ETV3L (Homo sapiens, UniProt Q6ZN32 1-361)
# T4 sequence: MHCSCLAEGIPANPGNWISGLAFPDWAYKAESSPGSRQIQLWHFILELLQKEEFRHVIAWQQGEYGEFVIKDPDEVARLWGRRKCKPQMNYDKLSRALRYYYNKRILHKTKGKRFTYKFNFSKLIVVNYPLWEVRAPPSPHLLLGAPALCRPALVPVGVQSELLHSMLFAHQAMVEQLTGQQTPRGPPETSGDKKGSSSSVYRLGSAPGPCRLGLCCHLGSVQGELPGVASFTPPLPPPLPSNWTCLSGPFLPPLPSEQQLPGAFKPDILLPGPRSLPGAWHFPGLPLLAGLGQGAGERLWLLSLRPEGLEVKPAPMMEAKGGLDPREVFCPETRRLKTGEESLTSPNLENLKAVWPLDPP
# In short: as §1
# ETS2 = target: T5, ETS2 (Homo sapiens, UniProt P15036 1-469)
# T5 sequence: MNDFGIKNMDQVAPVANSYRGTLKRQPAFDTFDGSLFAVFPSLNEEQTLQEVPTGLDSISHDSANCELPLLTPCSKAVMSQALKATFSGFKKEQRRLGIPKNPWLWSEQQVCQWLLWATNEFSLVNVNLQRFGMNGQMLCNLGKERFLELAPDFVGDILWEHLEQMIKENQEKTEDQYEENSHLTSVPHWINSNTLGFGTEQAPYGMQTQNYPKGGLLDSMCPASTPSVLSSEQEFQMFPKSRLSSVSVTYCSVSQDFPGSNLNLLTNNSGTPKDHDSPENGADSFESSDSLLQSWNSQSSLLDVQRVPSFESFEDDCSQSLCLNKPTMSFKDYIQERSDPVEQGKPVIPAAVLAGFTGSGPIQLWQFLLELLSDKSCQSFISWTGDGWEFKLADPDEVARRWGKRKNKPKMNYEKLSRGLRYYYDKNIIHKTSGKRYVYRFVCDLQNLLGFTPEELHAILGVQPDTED
# In short: as §1
# SPDEF = target: T6, SPDEF (Homo sapiens, UniProt O95238 1-335)
# T6 sequence: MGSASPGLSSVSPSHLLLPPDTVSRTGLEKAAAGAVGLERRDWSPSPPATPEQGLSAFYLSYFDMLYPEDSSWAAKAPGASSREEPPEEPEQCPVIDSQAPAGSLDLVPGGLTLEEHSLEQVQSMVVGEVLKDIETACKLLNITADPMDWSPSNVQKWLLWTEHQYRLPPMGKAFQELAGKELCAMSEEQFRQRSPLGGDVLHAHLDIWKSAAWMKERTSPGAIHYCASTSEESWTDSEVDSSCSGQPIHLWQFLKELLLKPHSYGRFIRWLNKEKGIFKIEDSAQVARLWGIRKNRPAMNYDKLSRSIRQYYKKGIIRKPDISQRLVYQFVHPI
# In short: as §1
# ETV7 = target: T7, ETV7 (Homo sapiens, UniProt Q9Y603 1-341)
# T7 sequence: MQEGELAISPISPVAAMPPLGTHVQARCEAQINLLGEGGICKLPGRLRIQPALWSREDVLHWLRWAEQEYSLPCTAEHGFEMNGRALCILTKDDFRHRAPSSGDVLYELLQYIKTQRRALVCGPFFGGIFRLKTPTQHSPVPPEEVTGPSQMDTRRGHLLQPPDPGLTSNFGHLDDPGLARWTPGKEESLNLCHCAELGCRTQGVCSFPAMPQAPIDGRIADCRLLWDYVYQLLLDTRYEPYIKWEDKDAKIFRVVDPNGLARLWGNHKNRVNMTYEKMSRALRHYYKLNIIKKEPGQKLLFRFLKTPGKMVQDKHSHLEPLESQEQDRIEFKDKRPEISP
# In short: as §1
# ETV3 = target: T8, ETV3 (Homo sapiens, UniProt P41162-2 1-143)
# T8 sequence: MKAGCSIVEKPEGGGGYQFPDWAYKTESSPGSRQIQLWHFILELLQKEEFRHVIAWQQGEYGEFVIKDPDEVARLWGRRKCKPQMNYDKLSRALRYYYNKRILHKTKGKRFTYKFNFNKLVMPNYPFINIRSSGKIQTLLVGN
# In short: as §1
# ETV6 = ETV6 (Homo sapiens, UniProt P41212 1-452)
# In short: as §1
# ETV6, sequence (P41212 whole entry): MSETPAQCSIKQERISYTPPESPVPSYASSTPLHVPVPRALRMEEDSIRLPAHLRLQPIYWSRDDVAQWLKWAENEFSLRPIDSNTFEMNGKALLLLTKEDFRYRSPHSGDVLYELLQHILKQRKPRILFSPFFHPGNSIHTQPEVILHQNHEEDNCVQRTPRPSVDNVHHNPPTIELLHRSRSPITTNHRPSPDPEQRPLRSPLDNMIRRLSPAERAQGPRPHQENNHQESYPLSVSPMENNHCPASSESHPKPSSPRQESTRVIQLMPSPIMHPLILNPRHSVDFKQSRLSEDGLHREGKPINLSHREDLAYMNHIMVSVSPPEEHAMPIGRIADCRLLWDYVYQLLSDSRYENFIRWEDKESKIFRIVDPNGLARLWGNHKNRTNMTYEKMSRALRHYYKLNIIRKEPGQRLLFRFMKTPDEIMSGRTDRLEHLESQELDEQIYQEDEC
sequence,measurement,setting,value
TTAGAT,binding signal,ELK4,"1.23 fold enrichment (6-mer frequency, TF over GST control)"
same,binding signal,ELF3,"1.05 fold enrichment (6-mer frequency, TF over GST control)"
same,binding signal,ERF,"1.21 fold enrichment (6-mer frequency, TF over GST control)"
same,binding signal,ETV3L,"1.04 fold enrichment (6-mer frequency, TF over GST control)"
same,binding signal,ETS2,"1.01 fold enrichment (6-mer frequency, TF over GST control)"
same,binding signal,SPDEF,"1.08 fold enrichment (6-mer frequency, TF over GST control)"
same,binding signal,ETV7,"1.03 fold enrichment (6-mer frequency, TF over GST control)"
same,binding signal,ETV3,"1.07 fold enrichment (6-mer frequency, TF over GST control)"
same,binding signal,ETV6,"1.03 fold enrichment (6-mer frequency, TF over GST control)"
